Data on nine compounds can be found in PubChem BioAssay (Tox21).

Test [1] in a line: qHTS assay to identify small molecule antagonists of the thyroid receptor (TR) signaling pathway - cell viability counter screen (AID 743064). Further: nearly all actives have a fitted effect of over 50% in size. Further: potency means the concentration at half of the fitted maximal effect. A digest of the protocol:
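GH3.TRE-Luc cells, 4 h pre-plating; cpd + T3 1 nM final; 37 °C 23.5 h; CellTiter-Fluor 30 min; fluorescence read.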
A general note: Quantitative high-throughput screening tests each substance at several concentrations.

Test [2] has as its system thyroid hormone receptor (rat, GH3 cells). The test can be described thus: qHTS assay to identify small molecule agonists of the thyroid receptor (TR) signaling pathway (AID 743066; calls by dose curve).
Test [3] in a line: qHTS assay to identify small molecule antagonists of the estrogen receptor alpha (ER-alpha) signaling pathway - cell viability counter screen (AID 743074; calls by dose curve;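 further: HEK293 cells carrying ER-alpha-UAS-bla reporter stimulated with 17beta-estradiol; nearly all actives have a fitted effect of over 45% in size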).
Test [4] in a line: qHTS assay to identify small molecule antagonists of the estrogen receptor alpha (ER-alpha) signaling pathway using the BG1 cell line - cell viability counter screen (AID 743081).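 Further: compound given together with 17beta-estradiol as the ER stimulus; series mostly up to about 70 µM; nearly all actives have a fitted effect of over 45% in size.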
Another test concerns the target Aromatase (Homo sapiens) (UniProt P11511). Briefly: qHTS assay to identify aromatase inhibitors (AID 743083). Further: series mostly up to about 70 µM; nearly all actives have a fitted effect of over 55% in size.
The nature of test [5]: qHTS assay to identify aromatase inhibitors - cell viability counter screen (AID 743084).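 Further: cells stimulated with testosterone during compound exposure; nearly all actives have a fitted effect of over 55% in size.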 Further: potency means the concentration at half of the fitted maximal effect.
Test [6] has as its target Aryl hydrocarbon receptor (Homo sapiens) (UniProt P35869). The test can be described thus: qHTS assay to identify small molecule that activate the aryl hydrocarbon receptor (AhR) signaling pathway (AID 743085). Further: nearly all actives have a fitted effect of over 15% in size. Further: potency means the concentration at half of the fitted maximal effect.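 On activation: HG2L7.5c1 human HepG2 liver cells with stably integrated DRE-driven firefly reporter; series mostly up to about 70 µM.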 A digest of the protocol: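 Luminescence read-out: ONE-Glo reagent, 30 min at room temperature, in HG2L7.5c1 HepG2 reporter cells treated 24 h at 37C. Viability was measured beforehand by CellTiter-Fluor fluorescence after 30 min at 37C.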

Test [7] in a line: qHTS assay to identify small molecule that activate the aryl hydrocarbon receptor (AhR) signaling pathway - cell viability counter screen (AID 743086).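 Further: HepG2 liver cells carrying the AhR DRE luciferase reporter; series mostly up to about 70 µM; nearly all actives have a fitted effect of over 45% in size.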 The method, boiled down:
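Cytotoxicity counter screen: CellTiter-Fluor signal (30 min, 37 C) in 4000 HepG2 cells/well carrying the DRE-luciferase reporter, following 24 h compound exposure at 37 C.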

Test [8] can be described thus: qHTS assay to identify small molecule antagonists of the peroxisome proliferator-activated receptor gamma (PPARg) signaling pathway - cell viability counter screen (AID 743194). Further: nearly all actives have a fitted effect of over 55% in size. The method, boiled down:
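Viability was measured as CellTiter-Glo luminescence in GeneBLAzer PPARg UAS-bla HEK293H cells. These cells had been exposed 17 h at 37 C to compounds together with rosiglitazone at 50 nM final, with the beta-lactamase readout taken in the same wells.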

The nature of test [9]: qHTS assay for small molecule agonists of the antioxidant response element (ARE) signaling pathway (AID 743202; active means well fitted activation curve with a large enough effect in the signal ratio in the repeat runs, not every such curve was filed as active; the % refers to the signal ratio). The method, boiled down:
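Quantitative high-throughput format in HepG2 cells bearing an integrated ARE-beta-lactamase reporter. Compound exposure lasted 16 h at 37 C, and fluorescence was read 2 h after adding LiveBLAzer B/G substrate at room temperature.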

Test [10] can be described thus: qHTS assay for small molecule agonists of the antioxidant response element (ARE) signaling pathway - cell viability counter screen (AID 743203; calls by dose curve; further: nearly all actives have a fitted effect of over 55% in size). The method, boiled down:
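HepG2 cells carrying ARE-driven beta-lactamase; 2,000 cells/well; 5 hrs plating; compound pinned from DMSO; 16 hrs 37C/5% CO2; CellTiter-Glo added; 30 min RT; luminescence.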

Test [11] is described as follows: qHTS assay for small molecule activators of the heat shock response signaling pathway - cell viability counter screen (AID 743209). Further: nearly all actives have a fitted effect of over 50% in size. A digest of the protocol:
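Luminescence from CellTiter-Glo, added after the beta-lactamase FRET read, gave the viability signal. Cells were HSE-bla HeLa treated with DMSO-dissolved compounds for 5 h at 37 C following overnight plating.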

Test [12] can be described thus: qHTS assay for small molecule activators of the heat shock response signaling pathway (AID 743210; active means well fitted activation curve with a large enough effect in the signal ratio in the repeat runs, with a control signal flat, not every such curve was filed as active; the % refers to the signal ratio;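 further: HeLa cells with beta-lactamase reporter driven by heat shock elements; series mostly up to about 63 µM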). The method, boiled down:
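HeLa HSE-bla cells, overnight plating; cpd in DMSO 5 h, 37 C; LiveBLAzer B/G FRET substrate 2.5 h RT; fluorescence intensity read.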

Test [13] addresses Peroxisome proliferator-activated receptor gamma (Homo sapiens) (UniProt P37231). The test can be described thus: qHTS assay to identify small molecule agonists of the peroxisome proliferator-activated receptor gamma (PPARg) signaling pathway (AID 743094; active means well fitted activation curve with a large enough effect in the signal ratio in the repeat runs, not every such curve was filed as active; the % refers to the signal ratio). The method, boiled down:
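Beta-lactamase FRET fluorescence was the read-out after a 1 h room-temperature substrate step, following 17 h compound treatment at 37C of HEK293H cells expressing a UAS-driven bla reporter responsive to PPARg.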

The target is the same in test [14]. Briefly: qHTS assay to identify small molecule antagonists of the peroxisome proliferator-activated receptor gamma (PPARg) signaling pathway (AID 743191; calls by dose curve; further: series mostly up to about 63 µM; nearly all actives have a fitted effect of over 30% in size). The method, boiled down: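 Beta-lactamase reporter under UAS control in HEK293H PPARg-bla cells; compound treatment 17 h at 37C. Read-out: fluorescence intensity after 1 h room-temperature incubation with LiveBLAzer B/G FRET substrate.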

Test [15] has as its target Estrogen receptor (Homo sapiens) (UniProt P03372). The test can be described thus: qHTS assay to identify small molecule antagonists of the estrogen receptor alpha (ER-alpha) signaling pathway (AID 743069; active means well fitted curve in the direction sought with a large enough effect in the signal ratio in the repeat runs, not every such curve was filed as active; the % refers to the signal ratio). The method, boiled down: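 ER-alpha-UAS-bla GripTite HEK293 line; 2% charcoal-stripped FBS overnight; plated, 4 hr 37C/5% CO2; cpd in DMSO + 17beta-estradiol, 18 hr 37C; LiveBLAzer B/G FRET substrate 2 hr RT; fluorescence intensity.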

For test [16] the target is unchanged. The test can be described thus: qHTS assay to identify small molecule agonists of the estrogen receptor alpha (ER-alpha) signaling pathway (AID 743075; calls by dose curve;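 further: HEK293 GripTite cells with ER-alpha and UAS-driven beta-lactamase reporter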).
Test [17] is described as follows: qHTS assay to identify small molecule antagonists of the estrogen receptor alpha (ER-alpha) signaling pathway using the BG1 cell line (AID 743080; calls by dose curve;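 further: BG1 cells stimulated with 17beta-estradiol alongside compound; series mostly up to about 70 µM; nearly all actives have a fitted effect of over 25% in size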). A digest of the protocol: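 After 5 days in phenol-red-free 10% charcoal-stripped FBS medium, BG1-Luc-4E2 cells were seeded, left 24 h at 37 C, co-treated with compounds and 17beta-estradiol for 21.5 h, then assayed for viability and luciferase.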

The nature of test [18]: qHTS assay to identify small molecule antagonists of the thyroid receptor (TR) signaling pathway (AID 743065). The method, boiled down: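 Antagonism measured as loss of luciferase signal in GH3 cells stably carrying a TRE-luciferase reporter, co-treated with compound and T3 (1 nM final) for 23.5 h at 37 C. Viability was read in the same well by CellTiter-Fluor.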
Test [19] has as its target Estrogen receptor (Homo sapiens) (UniProt P03372). Briefly: qHTS assay to identify small molecule agonists of the estrogen receptor alpha (ER-alpha) signaling pathway using the BG1 cell line (AID 743079). Further: nearly all actives have a fitted effect of over 20% in size.

Results filed as inconclusive are left out. The source made the active and inactive calls. Unless noted, the call rests on the fitted dose curve; in most records, active means well fitted curve in the direction sought with a large enough effect in the repeat runs; inconclusive means weak or mixed curves; inactive means no such curve, though single readings can be large; an effect the other way counts as inactive or inconclusive.

Sequence of Aryl hydrocarbon receptor (Homo sapiens) (P35869 whole entry, looked up): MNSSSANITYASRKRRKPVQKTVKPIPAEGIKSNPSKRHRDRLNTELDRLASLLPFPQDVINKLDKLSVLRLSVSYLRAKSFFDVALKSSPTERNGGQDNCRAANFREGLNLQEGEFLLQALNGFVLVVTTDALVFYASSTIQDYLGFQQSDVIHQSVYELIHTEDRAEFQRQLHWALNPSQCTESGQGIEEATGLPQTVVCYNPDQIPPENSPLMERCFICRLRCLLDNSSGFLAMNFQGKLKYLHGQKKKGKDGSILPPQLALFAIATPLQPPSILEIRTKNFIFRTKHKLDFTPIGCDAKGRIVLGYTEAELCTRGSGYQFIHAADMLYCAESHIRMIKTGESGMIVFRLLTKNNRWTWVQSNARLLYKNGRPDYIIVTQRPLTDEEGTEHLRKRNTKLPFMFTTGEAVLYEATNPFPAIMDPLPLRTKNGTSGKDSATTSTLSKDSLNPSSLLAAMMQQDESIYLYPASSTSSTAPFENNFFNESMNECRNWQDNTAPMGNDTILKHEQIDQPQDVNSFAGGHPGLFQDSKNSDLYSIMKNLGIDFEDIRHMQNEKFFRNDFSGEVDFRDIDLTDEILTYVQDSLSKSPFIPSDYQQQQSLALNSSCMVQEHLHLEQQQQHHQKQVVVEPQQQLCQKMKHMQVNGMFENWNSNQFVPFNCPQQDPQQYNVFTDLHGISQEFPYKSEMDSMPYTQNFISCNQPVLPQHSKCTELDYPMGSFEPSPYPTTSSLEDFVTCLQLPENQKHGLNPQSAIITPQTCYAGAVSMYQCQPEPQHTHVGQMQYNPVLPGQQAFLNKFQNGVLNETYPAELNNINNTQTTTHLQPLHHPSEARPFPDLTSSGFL
Sequence of Aromatase (Homo sapiens) (P11511 whole entry, looked up): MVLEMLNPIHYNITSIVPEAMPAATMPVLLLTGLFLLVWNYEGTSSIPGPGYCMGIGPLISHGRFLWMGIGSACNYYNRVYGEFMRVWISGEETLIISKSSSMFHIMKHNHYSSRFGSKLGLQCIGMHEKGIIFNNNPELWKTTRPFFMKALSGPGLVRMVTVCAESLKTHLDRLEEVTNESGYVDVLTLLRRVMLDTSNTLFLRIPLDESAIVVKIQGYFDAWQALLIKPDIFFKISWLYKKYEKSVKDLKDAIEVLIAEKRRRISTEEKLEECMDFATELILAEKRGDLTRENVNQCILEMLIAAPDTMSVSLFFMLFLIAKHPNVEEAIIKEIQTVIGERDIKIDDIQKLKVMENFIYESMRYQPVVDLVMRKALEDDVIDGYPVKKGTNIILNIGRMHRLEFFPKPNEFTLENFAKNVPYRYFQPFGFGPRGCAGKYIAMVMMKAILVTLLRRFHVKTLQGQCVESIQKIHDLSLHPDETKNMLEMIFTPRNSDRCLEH
Sequence of Estrogen receptor (Homo sapiens) (P03372 whole entry, looked up): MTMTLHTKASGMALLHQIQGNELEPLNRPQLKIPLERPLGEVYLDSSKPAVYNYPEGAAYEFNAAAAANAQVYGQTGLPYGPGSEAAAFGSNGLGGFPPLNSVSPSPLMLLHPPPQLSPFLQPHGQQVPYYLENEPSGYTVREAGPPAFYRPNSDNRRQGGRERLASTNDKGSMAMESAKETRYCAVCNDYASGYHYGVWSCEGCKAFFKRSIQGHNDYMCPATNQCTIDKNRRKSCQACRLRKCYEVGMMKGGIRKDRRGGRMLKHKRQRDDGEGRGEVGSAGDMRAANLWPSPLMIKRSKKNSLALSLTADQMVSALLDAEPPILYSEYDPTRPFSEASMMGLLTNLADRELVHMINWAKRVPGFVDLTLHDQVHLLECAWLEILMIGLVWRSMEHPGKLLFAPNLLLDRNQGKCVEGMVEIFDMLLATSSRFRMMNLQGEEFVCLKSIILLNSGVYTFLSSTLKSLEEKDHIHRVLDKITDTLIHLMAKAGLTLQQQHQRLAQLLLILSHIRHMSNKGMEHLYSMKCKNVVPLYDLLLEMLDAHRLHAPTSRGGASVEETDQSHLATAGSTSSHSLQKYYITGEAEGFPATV
Sequence of Peroxisome proliferator-activated receptor gamma (Homo sapiens) (P37231 whole entry, looked up): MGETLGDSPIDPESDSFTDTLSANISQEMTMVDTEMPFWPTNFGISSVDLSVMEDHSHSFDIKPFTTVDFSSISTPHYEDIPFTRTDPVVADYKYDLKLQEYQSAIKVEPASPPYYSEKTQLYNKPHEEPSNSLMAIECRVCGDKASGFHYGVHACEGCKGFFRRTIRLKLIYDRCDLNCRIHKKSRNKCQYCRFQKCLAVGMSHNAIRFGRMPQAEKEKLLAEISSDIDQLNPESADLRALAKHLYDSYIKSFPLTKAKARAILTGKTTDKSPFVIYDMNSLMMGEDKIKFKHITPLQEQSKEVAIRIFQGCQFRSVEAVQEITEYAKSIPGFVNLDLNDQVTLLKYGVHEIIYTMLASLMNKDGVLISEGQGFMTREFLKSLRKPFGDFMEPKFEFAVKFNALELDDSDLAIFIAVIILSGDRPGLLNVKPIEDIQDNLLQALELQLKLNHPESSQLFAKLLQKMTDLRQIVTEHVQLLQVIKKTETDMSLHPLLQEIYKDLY

For the compound `CN1CCN(c2cc3c(cc2F)c(=O)c(C(=O)O)cn3-c2ccc(F)cc2)CC1`, the Potency entry (in test [1]; in test [4]; with Aromatase (Homo sapiens); in test [5]; in [6]; in test [7]) was “inactive” each time. Further, the Potency result in test [9] and in test [10] was “inactive” in each case. Also, the result in test [2], in [3], in [8], in [11] and in test [12] was inactive.

Turning to `COC(=O)CCSCCC(=O)OC`, the Potency entry in [1], in [4], in test [7], in test [9] and in test [10] was “inactive” throughout. In addition, the compound was called inactive in test [2], in test [3], in test [8], in test [11] and in test [12].

As for `COc1ccc(CCN(C)CCCC(C#N)(c2cc(OC)c(OC)c(OC)c2)C(C)C)cc1OC` (stereo not drawn), the Potency in test [1] is 29.8 µM (active). In addition, the result in [2], in test [3], in test [8], in test [11] and in test [12] was inactive. Also, the Potency result (in the test with Aromatase (Homo sapiens); in [6]; in test [7]; in test [9]; in test [10]) was “inactive” each time.

Regarding `CCOc1ccc(C(=O)OCCN(CC)CC)cc1`, the Potency result (in test [1]; in [4]; in the test with Aromatase (Homo sapiens); in [5]; in test [6]; in test [7]) was “inactive” throughout. Further, the Potency result in [14], in test [9] and in test [10] was “inactive” throughout. Further, the result in [2], in [3], in [13], in test [8], in [11] and in test [12] was inactive.

On to `C1OCOCO1`, for which the Potency entry (in [1]; in test [4]; with Aromatase (Homo sapiens); in test [5]; in test [6]; in [7]) was “inactive” each time. In addition, the Potency result in [10] is “inactive”. For the same compound, the compound was called inactive in [2], in test [3], in [13], in test [8], in [11] and in test [12].

Turning to `CC1=CC(C)C(C=O)CC1` (stereo not drawn), the Potency result (in [1]; in [16]; in test [4]; with Aromatase (Homo sapiens); in test [5]; in [6]) was “inactive” throughout. For the same compound, the Potency entry in test [7], in test [14], in test [9] and in test [10] was “inactive” in each case. Further, the outcome in test [2], in [15], in test [17], in [13], in test [8] and in [11] was inactive. For the same compound, the outcome in test [12] was inactive.

As for `COC(=O)[C@@H](N)Cc1ccc(O)c(O)c1`, the Potency was 21.1 µM (active) in test [1], 26.6 µM (active) in [5] and 26.6 µM (active) in test [6]. Also, the compound was called inactive in test [2], in test [3], in test [8], in test [11] and in test [12]. Moreover, the Potency result (in the test with Aromatase (Homo sapiens); in [10]) was “inactive” throughout.

On to `CC(=O)OCC(=O)[C@@]1(O)CCC2C3CCC4=CC(=O)CC[C@]4(C)C3[C@@H](O)C[C@@]21C` (stereo partly drawn), for which the Potency result (in test [1]; in test [4]; with Aromatase (Homo sapiens); in test [5]; in test [6]; in test [7]) was “inactive” in each case. Further, the Potency entry in test [14], in test [9] and in test [10] was “inactive” in each case. The compound was classed as inactive in test [2], in test [3], in test [13], in test [8], in test [11] and in test [12].

In the case of `CC(C)(O)C(=O)c1ccccc1`, the Potency result (in test [18]; in test [16]; in test [19]; in [4]; with Aromatase (Homo sapiens); in test [5]) was “inactive” each time. Moreover, the Potency result in test [6], in test [7], in test [14], in [9] and in test [10] was “inactive” each time. Moreover, the result in test [2], in [15], in test [3], in test [17], in test [13] and in test [8] was inactive. For the same compound, the compound was classed as inactive in test [11] and in test [12].
